Results with a measured potency or affinity are listed apart. Active and inactive are the calls of the source.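 How the source made its calls: active means viability loss whose fitted half-maximal concentration is at most twice the top valid tested dose; inconclusive means flat curve with 30 to 70% loss, or poor fit; inactive means the rest.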

The text below walks through data of PubChem BioAssay AID1053125 (Broad Institute, 2014).

The nature of this assay: HepG2 cell cytotoxicity, dose response, cytotoxicity control, ATP luminescence, cherry-pick, set 6 (AID 1053125).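 Further: negative values mean loss of viability signal.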 To be noted: HepG2 viability, ATP luminescence (CellTiter-Glo), 72 h; series mostly up to 26 µM. For orientation: In ATP-based viability assays light output follows the ATP content of the culture.
Consider `CCCn1c(=N)c(S(=O)(=O)c2ccccc2)cc2c(=O)n3ccccc3nc21`, for which the compound was classed as inactive. Turning to `CCc1ccccc1S(=O)(=O)Cc1ccc(C(=O)N2CCN(c3ccccc3OC)CC2)o1`, the compound was called inactive. `Cc1ccc(-n2nnnc2CNC(=O)C(=O)c2c[nH]c3ccccc23)cc1C`: the result was inactive.

For `O=C(O)c1ccc(N/N=C/c2ccc(-c3ccccc3Cl)o2)cc1`, the compound was classed as inactive. Regarding `CCCCN1C=C(C(=O)OC)C(c2ccccc2Cl)C(C(=O)OC)=C1`, the result was inactive.

Consider `CC(C)CCN1C(=O)c2cccc3c(N)ccc(c23)C1=O`, for which the result was inactive. For `CC(C)(C)c1csc(N/N=C/c2ccc(O)cc2)n1` the value was “inactive”; for `C/C(=N\NC(=O)CC#N)c1cc2ccc(O)cc2oc1=O`, “inactive”; for `COCCCn1c(=N)c(C(=O)NC2CCCCC2)cc2c(=O)n3ccccc3nc21`, “inactive”. For the compound `Cc1cccn2c(=O)c3cc(C(=O)NCCN4CCOCC4)c(=N)n(Cc4ccc(F)cc4)c3nc12`, the compound was called inactive.

On to `Cc1cc(=O)oc2cc(OC(=O)c3cncc(Br)c3)ccc12`, for which the result was inactive.

Consider `Cc1c(O)ccc2cc(S(=O)(=O)c3ccccc3)c(=O)oc12`, for which the result was inactive.

Consider `COc1ccc(C2c3ccc(O)cc3Oc3ncn4nc(-c5ccccn5)nc4c32)cc1` (stereo not given), for which the outcome was inactive. Turning to `O=C(CCCn1c(=O)c2sccc2n(Cc2cc(=O)n3ccccc3n2)c1=O)NCc1ccco1`, the call was inactive. As to `O=c1oc2c(CN3CCCCC3)c(O)ccc2cc1-c1nc2ccccc2[nH]1`, the call was inactive. In the case of `CCOC(=O)c1oc2c(CN3CCN(CCO)CC3)c(O)c(CC)cc2c(=O)c1-c1nc2ccccc2s1`, the result was inactive. Turning to `CCN(CC)c1ccc2cc(C(N)=O)c(=O)oc2c1`, the call was inactive. For the compound `CCOc1ccc(C2C(C#N)=C(N)Oc3cc(O)ccc32)cc1OCC` (stereo not given), the result was inactive. Take `O=c1[nH]c2ccccc2nc1/C=C/c1ccccc1`: the compound was called inactive. In the case of `CCNC(=O)c1cc2c(=O)n3cccc(C)c3nc2n(Cc2ccc(C)cc2)c1=N`, the compound was called inactive. For the compound `Cn1nc(-c2ccc(Cl)cc2)c2cc(C(=O)N3CCN(c4ccccc4)CC3)sc21`, the result was inactive. Take `CCN(CC)c1ccc2cc(C#N)c(=O)oc2c1`: the outcome was inactive. On to `O=c1[nH]c(Nc2ccccc2Cl)cc2ccccc12`, for which the compound was classed as inactive. As to `CCOc1ccccc1N=c1oc2cc(O)ccc2cc1C(=O)NCC1CCCO1` (stereo not given), the call was inactive.

Consider `CCC(=O)N1C(C(=O)NCc2ccc(OC)cc2)CSC1c1ccc(OC)cc1` (stereo not given), for which the call was inactive. On to `CCCCN(CCCC)CC(O)Cn1c2ccccc2c(=O)c2ccccc21` (stereo not given), for which the compound was called inactive.

As to `COc1cccc2c(=O)c3c(cnn3C)n(C)c12`, the outcome was inactive. `COCCNC(=S)N/N=C/c1ccc(-c2ccc([N+](=O)[O-])cc2)o1`: the result was inactive. On to `CC1CCN(C(=O)COc2cccc3c2CCN(Cc2ccccc2)C3=O)CC1`, for which the result was inactive. In the case of `CCOc1ccc(C(=O)c2cc3ccc(O)cc3oc2=O)cc1`, the compound was called inactive. As for `CC(C)CCN(CCC(C)C)CC(O)Cn1c2ccccc2c(=O)c2ccccc21` (stereo not given), the outcome was inactive.

`Cc1noc(C)c1S(=O)(=O)N(CC(=O)N1CCCCCC1)c1ccc(C(C)C)cc1`: the compound was classed as inactive.

Take `CCN(CC)Cc1c(O)c(Cl)cc2c(C)cc(=O)oc12`: the compound was classed as inactive. As for `CCOCCCNc1nc2nc3ccc(C)cn3c(=O)c2cc1C(=O)NCC1CCCO1` (stereo not given), the call was inactive. For `CCN(CC)CCNC(=O)c1sc2nc(-c3ccccc3)cn2c1C` the value was “inactive”.
